Test results reported in PMC4336329 (PLoS ONE, 2015).
Screen size: about 310,000 compounds; about 14,000 (4.5%) showed an effect of 50% or more. The effect is printed as a negative number. The sample holds strong results, similar compounds and a random draw of the others, so the mix is not that of the screen.
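Also: peak tail current of the secondary pulse compared with the same well before compound.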

Each compound was assayed against human ether-à-go-go-related gene (hERG) potassium channel (human, UniProt Q12809) (assay: primary screen, population patch clamp on CHO cells stably expressing hERG; higher = less effect of the substance).
Chain of human ether-à-go-go-related gene (hERG) potassium channel (Q12809 whole entry, looked up): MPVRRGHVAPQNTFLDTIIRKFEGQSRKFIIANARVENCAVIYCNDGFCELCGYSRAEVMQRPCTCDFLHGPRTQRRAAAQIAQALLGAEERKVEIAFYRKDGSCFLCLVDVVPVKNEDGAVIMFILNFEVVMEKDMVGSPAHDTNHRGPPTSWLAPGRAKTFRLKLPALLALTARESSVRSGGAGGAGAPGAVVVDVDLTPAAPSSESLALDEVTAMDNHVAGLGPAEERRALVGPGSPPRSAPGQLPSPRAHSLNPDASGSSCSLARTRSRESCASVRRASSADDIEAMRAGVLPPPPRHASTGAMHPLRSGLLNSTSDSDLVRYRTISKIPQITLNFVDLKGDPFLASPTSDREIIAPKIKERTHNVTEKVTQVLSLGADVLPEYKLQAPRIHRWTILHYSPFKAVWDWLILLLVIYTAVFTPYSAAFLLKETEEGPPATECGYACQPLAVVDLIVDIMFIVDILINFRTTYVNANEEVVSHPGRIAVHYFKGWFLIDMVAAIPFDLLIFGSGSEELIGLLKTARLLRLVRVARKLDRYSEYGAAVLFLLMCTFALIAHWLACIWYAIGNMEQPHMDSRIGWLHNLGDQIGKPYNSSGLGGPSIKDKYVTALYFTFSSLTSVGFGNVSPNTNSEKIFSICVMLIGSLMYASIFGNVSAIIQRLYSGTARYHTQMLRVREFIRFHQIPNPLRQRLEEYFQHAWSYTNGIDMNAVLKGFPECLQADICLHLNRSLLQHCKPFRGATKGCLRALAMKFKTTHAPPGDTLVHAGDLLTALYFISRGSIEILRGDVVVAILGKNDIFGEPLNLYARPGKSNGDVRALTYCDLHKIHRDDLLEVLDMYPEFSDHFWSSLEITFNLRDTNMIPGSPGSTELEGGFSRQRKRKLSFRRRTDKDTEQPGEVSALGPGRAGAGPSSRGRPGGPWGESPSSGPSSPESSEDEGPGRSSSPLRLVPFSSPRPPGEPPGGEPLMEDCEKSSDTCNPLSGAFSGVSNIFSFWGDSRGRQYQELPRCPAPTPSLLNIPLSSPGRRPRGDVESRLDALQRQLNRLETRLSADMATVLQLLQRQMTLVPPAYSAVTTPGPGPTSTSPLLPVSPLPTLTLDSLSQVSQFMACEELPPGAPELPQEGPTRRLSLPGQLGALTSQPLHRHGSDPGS
`COCCN1C=C(C(=O)OC)C(c2ccccc2C(F)(F)F)C(C(=O)OC)=C1` was tested, and the “hERG current change (%, negative = inhibition) at 10uM” value was -8.36%.
With `CCCCOc1ccc(C(=O)NCC(=O)OC2CCOC2=O)cc1` (centres unmarked) the “hERG current change (%, negative = inhibition) at 10uM” value was 4.84%.
`CCN1CCN(CCNC(=O)c2ccc3c(c2)N(Cc2ccc(F)cc2)C(=O)/C(=C/c2ccccc2)S3)CC1` was tested, and the “hERG current change (%, negative = inhibition) at 10uM” value was -42.7%.
With `CCN(CC(=O)Nc1ccc(OC)cc1)C(=O)COc1cccc2c1OC(C)(C)C2` the “hERG current change (%, negative = inhibition) at 10uM” value was -14.1%.
`CCCCOC(=O)c1ccc(NC(C)=O)cc1` was tested, and the “hERG current change (%, negative = inhibition) at 10uM” value was -11.2%.
`COc1ccccc1C(=O)N1CCN(Cc2nc3cc([N+](=O)[O-])ccc3n2C)CC1` was tested, and the “hERG current change (%, negative = inhibition) at 10uM” value was -67.6%.
For `CCOc1ccccc1NS(=O)(=O)c1cc2c3c(c1)C(C)C(=O)N3CCC2` (centres unmarked), the “hERG current change (%, negative = inhibition) at 10uM” value was 5.26%.
In the case of `CCCCOCCCNC(=O)c1ccc(OC)cc1`, the “hERG current change (%, negative = inhibition) at 10uM” value is reported as -6.63%.
`c1ccc(CCC2Cc3ccccc3N2)cc1` (centres unmarked) was tested, and the “hERG current change (%, negative = inhibition) at 10uM” value was -0.839%.
`Cc1cc(C)c2nc(C(F)(F)F)nc(N3CCN(C(=O)c4ccco4)CC3)c2c1` was tested, and the “hERG current change (%, negative = inhibition) at 10uM” value was 6.1%.
In the case of `O=C(COC(=O)/C=C/C(=O)N1CCN(c2ccccc2)CC1)NCc1ccc(F)cc1`, the “hERG current change (%, negative = inhibition) at 10uM” value is reported as -8.17%.
For `COc1ccc(NC(=O)CCCn2c(=O)c3sccc3n(Cc3ccc(C)cc3)c2=O)cc1`, the “hERG current change (%, negative = inhibition) at 10uM” value was -5.72%.
In the case of `CC(=O)c1cccc(NC(=O)N2CCCC2C(=O)NCc2ccccc2)c1` (centres unmarked), the “hERG current change (%, negative = inhibition) at 10uM” value is reported as 15%.
In the case of `O=C(Nc1c(C(=O)N2CCC(N3CCCCC3)CC2)oc2ccccc12)c1ccc(F)cc1`, the “hERG current change (%, negative = inhibition) at 10uM” value is reported as -65.8%.
With `O=C(CCCn1c(=O)c2cccn2c2cccnc21)NCc1cccc(Br)c1` the “hERG current change (%, negative = inhibition) at 10uM” value was -13.8%.
In the case of `Cc1cc(C)n(CC(=O)N2CCCC(N3CCN(c4ccc(F)cc4)CC3)C2)n1` (centres unmarked), the “hERG current change (%, negative = inhibition) at 10uM” value is reported as -18.1%.
In the case of `CS(=O)(=O)c1nc(S(=O)(=O)c2ccc(Cl)cc2)c(N2CCC(C(N)=O)CC2)s1`, the “hERG current change (%, negative = inhibition) at 10uM” value is reported as -61.8%.
`CCOC(=O)c1ccc(CC2SC(N)=NC2=O)cc1` (centres unmarked) was tested, and the “hERG current change (%, negative = inhibition) at 10uM” value was 2.63%.
With `Cn1c(=O)n(C)c2cc(S(=O)(=O)O)ccc21` the “hERG current change (%, negative = inhibition) at 10uM” value was 4.49%.
For `Br.O=C(CN1CCSC1=NCc1ccccc1)c1ccccc1`, the “hERG current change (%, negative = inhibition) at 10uM” value was -23.5%.
In the case of `O=C(c1ccccc1)N(Cc1cccnc1)C1(C(=O)Nc2ccccc2)CCCCC1`, the “hERG current change (%, negative = inhibition) at 10uM” value is reported as 5.29%.
With `O=C1C(C2=NC(c3ccccn3)C3C(=O)N(c4ccc(Cl)cc4Cl)C(=O)C23)=C(O)c2ccccc21` (centres unmarked) the “hERG current change (%, negative = inhibition) at 10uM” value was -4.11%.
With `O=C(NC1CCCCC1)N(Cc1nc2ccccc2c(=O)[nH]1)C1CCCCC1` the “hERG current change (%, negative = inhibition) at 10uM” value was 2.79%.
For `Cc1cc(C)c[n+](CC(=O)c2c(C)cc(C)c([N+](=O)[O-])c2C)c1.[Br-]`, the “hERG current change (%, negative = inhibition) at 10uM” value was -68.6%.
`CCc1ccc(NC(=O)Nc2cc(C(=O)O)ccc2N2CC3CC(C2)c2cccc(=O)n2C3)cc1` (centres unmarked) was tested, and the “hERG current change (%, negative = inhibition) at 10uM” value was 20.4%.
With `CCCNC(=O)c1ccc(N2CC3CC(C2)c2cccc(=O)n2C3)c(NC(=O)Nc2ccc(CC)cc2)c1` (centres unmarked) the “hERG current change (%, negative = inhibition) at 10uM” value was -78.7%.
